In PMC5700166 one finds binding signal data, which are given here for 39 sequences.

For this test, the target named is T1, GST-Nv-NF-kB (Cys allele) (Nematostella vectensis, UniProt E5G601 2-411).
T1 sequence: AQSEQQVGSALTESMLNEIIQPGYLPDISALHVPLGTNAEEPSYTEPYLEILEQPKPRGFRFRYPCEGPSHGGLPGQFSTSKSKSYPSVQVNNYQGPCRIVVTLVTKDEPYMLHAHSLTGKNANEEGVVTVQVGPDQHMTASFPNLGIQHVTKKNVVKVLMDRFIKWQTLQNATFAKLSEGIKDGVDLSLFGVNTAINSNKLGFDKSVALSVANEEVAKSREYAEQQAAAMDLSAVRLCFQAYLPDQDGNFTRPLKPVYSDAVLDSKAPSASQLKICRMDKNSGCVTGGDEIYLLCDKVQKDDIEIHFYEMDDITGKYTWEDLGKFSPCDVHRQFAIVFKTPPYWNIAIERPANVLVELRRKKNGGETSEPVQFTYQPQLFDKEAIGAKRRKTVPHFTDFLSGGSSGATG
As to the kind of experiment: protein-binding microarray (PBM); PBM: ~300 nM protein, 6 mM HEPES pH 7.8, 80 mM KCl, 0.5 mM EDTA, 0.5 mM EGTA, 6% glycerol, 35 ng/ul poly-dIdC, 1% milk, 1 h, room temperature; Ap Aiptasia and Nv Nematostella (sea anemones) / Co Capsaspora / Aq Amphimedon (sponge) / Dm Drosophila / Hu human; RHD is the Rel homology domain; high values mean tight binding. Particulars: dsDNA, one strand shown.
“CCGATTAACATCAGACAATCCCCTGATGTTAATCGGGTCTTGATTCGCTTGACGCTGCTG”: the binding signal worked out at 7.1 z-score.

“CCGATTAACATCAGGAAAACCCCTGATGTTAATCGGGTCTTGATTCGCTTGACGCTGCTG” had a binding signal of 8.89 z-score.

The sequence “CCGATTAACATCAGGGAAATCACTGATGTTAATCGGGTCTTGATTCGCTTGACGCTGCTG” returned a binding signal of 4.78 z-score.

“CCGATTAACATCAGGAAAATCCCTGATGTTAATCGGGTCTTGATTCGCTTGACGCTGCTG”: the binding signal worked out at 7.7 z-score.

In turn, “CCGATTAACATCAAAAAGCCCCCTGATGTTAATCGGGTCTTGATTCGCTTGACGCTGCTG” returned a binding signal of 9.31 z-score.

In turn, “CCGATTAACATCAAATCTCCCCCTGATGTTAATCGGGTCTTGATTCGCTTGACGCTGCTG” yielded a binding signal of 6.08 z-score.

“CCGATTAACATCACACTACCCCCTGATGTTAATCGGGTCTTGATTCGCTTGACGCTGCTG” came in with a binding signal of 2.12 z-score.

The sequence “CCGATTAACATCAGGGGGAAACATGATGTTAATCGGGTCTTGATTCGCTTGACGCTGCTG” had a binding signal of 7.08 z-score.

On to “CCGATTAACATCAGGGGGAACGATGATGTTAATCGGGTCTTGATTCGCTTGACGCTGCTG”, for which the binding signal worked out at 4.82 z-score.

In turn, “CCGATTAACATCAAGTATCCCCCTGATGTTAATCGGGTCTTGATTCGCTTGACGCTGCTG” returned a binding signal of 5.06 z-score.

The sequence “CCGATTAACATCAATCTTTCCCCTGATGTTAATCGGGTCTTGATTCGCTTGACGCTGCTG” showed a binding signal of 7.61 z-score.

Take “CCGATTAACATCAAAATTACCCATGATGTTAATCGGGTCTTGATTCGCTTGACGCTGCTG”: the binding signal was 4.69 z-score.

On to “CCGATTAACATCACAAAAGTCCCTGATGTTAATCGGGTCTTGATTCGCTTGACGCTGCTG”, for which the binding signal was 9.22 z-score.

As to “CCGATTAACATCAGGGGGCAATATGATGTTAATCGGGTCTTGATTCGCTTGACGCTGCTG”, the binding signal is 3.24 z-score.

“CCGATTAACATCAGGGGACTACCTGATGTTAATCGGGTCTTGATTCGCTTGACGCTGCTG” returned a binding signal of 5.88 z-score.

Turning to “CCGATTAACATCACGGGATTTGGTGATGTTAATCGGGTCTTGATTCGCTTGACGCTGCTG”, the binding signal was 1.93 z-score.

“CCGATTAACATCACAAAGTCCCCTGATGTTAATCGGGTCTTGATTCGCTTGACGCTGCTG” returned a binding signal of 7.32 z-score.

Turning to “CCGATTAACATCAGAAATATCCCTGATGTTAATCGGGTCTTGATTCGCTTGACGCTGCTG”, the binding signal amounted to 2.67 z-score.

“CCGATTAACATCAGGGGGTTGGATGATGTTAATCGGGTCTTGATTCGCTTGACGCTGCTG” had a binding signal of 3.25 z-score.

“CCGATTAACATCACTACCCCCCCTGATGTTAATCGGGTCTTGATTCGCTTGACGCTGCTG” came in with a binding signal of 3.41 z-score.

In the case of “CCGATTAACATCAAATTCCCGGGTGATGTTAATCGGGTCTTGATTCGCTTGACGCTGCTG”, the binding signal came out at 3.9 z-score.

“CCGATTAACATCAAATTACCCCCTGATGTTAATCGGGTCTTGATTCGCTTGACGCTGCTG”: the binding signal was 5.57 z-score.

The sequence “CCGATTAACATCAAAAAAACCCCTGATGTTAATCGGGTCTTGATTCGCTTGACGCTGCTG” gave a binding signal of 10 z-score.

“CCGATTAACATCAGGGGATACACTGATGTTAATCGGGTCTTGATTCGCTTGACGCTGCTG” displayed a binding signal of 4.02 z-score.

As to “CCGATTAACATCAATTTTCCCCATGATGTTAATCGGGTCTTGATTCGCTTGACGCTGCTG”, the binding signal is 7.68 z-score.

On to “CCGATTAACATCAAAAATCCCACTGATGTTAATCGGGTCTTGATTCGCTTGACGCTGCTG”, for which the binding signal came to 3.55 z-score.

Consider “CCGATTAACATCAGCAATTCCCCTGATGTTAATCGGGTCTTGATTCGCTTGACGCTGCTG”, for which the binding signal was 7.8 z-score.

For “CCGATTAACATCAGGGAAAAGTATGATGTTAATCGGGTCTTGATTCGCTTGACGCTGCTG”, the binding signal was determined as 4.5 z-score.

With “CCGATTAACATCAATAACCCCCCTGATGTTAATCGGGTCTTGATTCGCTTGACGCTGCTG”, the binding signal was 5.55 z-score.

The sequence “CCGATTAACATCAGGGCATCCCCTGATGTTAATCGGGTCTTGATTCGCTTGACGCTGCTG” came in with a binding signal of 8.03 z-score.

With “CCGATTAACATCAGGGGGAGATATGATGTTAATCGGGTCTTGATTCGCTTGACGCTGCTG”, the binding signal turned out to be 5.33 z-score.

On to “CCGATTAACATCAGGGGATCCCCTGATGTTAATCGGGTCTTGATTCGCTTGACGCTGCTG”, for which the binding signal was 11.6 z-score.

In turn, “CCGATTAACATCACCCAATTCCCTGATGTTAATCGGGTCTTGATTCGCTTGACGCTGCTG” registered a binding signal of 3.63 z-score.

In the case of “CCGATTAACATCAAGGGGAAAACTGATGTTAATCGGGTCTTGATTCGCTTGACGCTGCTG”, the binding signal was 8.85 z-score.

On to “CCGATTAACATCAGGAAATCCCCTGATGTTAATCGGGTCTTGATTCGCTTGACGCTGCTG”, for which the binding signal amounted to 12.1 z-score.

With “CCGATTAACATCATTTGGGAAAATGATGTTAATCGGGTCTTGATTCGCTTGACGCTGCTG”, the binding signal is 3.26 z-score.

“CCGATTAACATCAATATTCCCCATGATGTTAATCGGGTCTTGATTCGCTTGACGCTGCTG” gave a binding signal of 8.39 z-score.

“CCGATTAACATCAGATTTCCCCCTGATGTTAATCGGGTCTTGATTCGCTTGACGCTGCTG” came in with a binding signal of 8.96 z-score.

Sequence “CCGATTAACATCAGGGCTGCCCCTGATGTTAATCGGGTCTTGATTCGCTTGACGCTGCTG” gave a binding signal of 3.62 z-score.
